Source: PubChem
Shown are actives, neighbours in structure and some others; about 4.6% of the full set was active somewhere.
tim10-1 inh: tim10-1 yeast growth inhibition; S. cerevisiae tim10-1 ts strain growth, BacTiter-Glo, 24 h; inhibition, % at 20 µM; actives 2.2% (n = 330,000); AID 463190;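 active means inhibition of at least 40%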;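 further: mutant grown at 25 °C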
SKKanGAS inh: blocks kanamycin growth of S. pyogenes SKKanGAS strain; BacTiter-Glo, 6 h; inhibition, % at 7.5 µM; actives 1.3% (n = 300,000);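 active means mean replicate score, as percent of positive control median, at least 50; inconclusive means mean below 50 but one replicate at or above 50; inactive means mean and every replicate below 50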;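 further: strain carries kanamycin resistance gene driven by streptokinase promoter and grows in 40 µg/ml kanamycin; loss of luminescence reflects streptokinase promoter inhibition or plain growth inhibition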
TIM10 inh: growth inhibitors of TIM10 yeast strain | S. cerevisiae TIM10 strain growth, BacTiter-Glo luminescence, 24 h | inhibition, % at 10 µM | actives 1.4% (n = 330,000) | AID 463195;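 active means inhibition of 40% or more at the single tested concentration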;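 further: wild-type TIM10 isogenic control strain grown at permissive 25 °C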
tim23-1 inh: tim23-1 yeast growth inhibition | S. cerevisiae tim23-1 growth, BacTiter-Glo luminescence, 24 h | inhibition, % at 20 µM | actives 1.3% (n = 330,000) | AID 463212;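 active means growth inhibition of the mutant yeast at or above 50%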;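 further: temperature-sensitive mutant grown at 25 °C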
NALP3 yeast inh: inhibitors of NALP3 inflammasome in yeast; Yeast reconstituted NLRP3/ASC/caspase-1, beta-gal luminescence, 24 h; AID 2825; actives 0.39% (n = 330,000); inhibition, % at 10 µM;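 active means inhibition of 50% or more; inactive means inhibition below 50%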
PfHsp90 set2: reduces growth (ATP signal) of yeast expressing P. falciparum Hsp90; S. cerevisiae expressing PfHsp90, BacTiter-Glo ATP, 48 h; yeast lacking PDR1 and PDR3 efflux regulators; inhibition, % at 9.4 µM; actives 0.32% (n = 310,000);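 active means every replicate shows inhibition above about 80%, whatever the replicate mean, limit read from the data; inconclusive means mean inhibition reaches the set limit but some replicate falls short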
Of the large screens only hits and unclear results are named; the others gave an inactive call.

CC(=O)c1c(O)cc(O)c(C(C)=O)c1O	SKKanGAS inh 91
Cc1nc2c(ccc3nc(NC(=O)c4ccc(S(=O)(=O)N(C)C)cc4)sc32)s1	none
Cc1cc2c(cc1C)CSC(c1c(O)ccc3ccccc13)SC2	SKKanGAS inh 94, PfHsp90 set2 100
Cc1onc(-c2ccccc2)c1C(=O)NC(=S)NNC(=O)c1ccc(O)cc1	SKKanGAS inh 105.8
O=C(/C=C/c1ccccc1)CC(=O)c1ccccc1O	SKKanGAS inh 49.8
COc1cc(OC)cc(-n2nnnc2SCC(=O)N2CCCc3ccccc32)c1	none
N#Cc1ccc(Cl)cc1NC(=O)CSc1nc2nc(-c3cccs3)cc(C(F)(F)F)c2c(=O)[nH]1	SKKanGAS inh 55 (no result: PfHsp90 set2)
CCn1c(NC(=O)c2cccc(Cn3cc(Cl)cn3)c2)nc2ccccc21	SKKanGAS inh 85
CC(C)(C)c1ccc(OCC(=O)NNC(=S)NC(=O)c2ccco2)c(Br)c1	SKKanGAS inh 118.5
C=CCN(C(=O)c1csnn1)C(C(=O)NCc1ccc(F)cc1)c1ccccc1 (centres undefined)	none
CCCCc1nc(N2CCN(C(=O)c3ccco3)CC2)c(C#N)c2c1CCCC2	SKKanGAS inh 97
COc1ccc(NC(=O)CSc2nc3sc(C)cc3c(=O)n2C)c(OC)c1	none
C[n+]1cnc(-c2ccccc2)cc1-c1ccccc1	none
N#C/C(=N\Nc1ccc(S(=O)(=O)N2CCCCCC2)cc1)C(N)=S	SKKanGAS inh 113.8
COc1ccc(-c2nc3ccccn3c2NC2CCCCC2)cc1SC1CCCCC1	SKKanGAS inh 82.6
CCOc1ccccc1CNCC1CCCO1 (centres undefined)	none
CC(NC(=O)CN(C)S(=O)(=O)c1cccc2nsnc12)c1ccccc1 (centres undefined)	none
O=C(COc1ccc(Cl)cc1)OCC(=O)N1CCCc2ccccc21	none
CCCN(CC1CC1)c1nc(N)c(C#N)c(CC#N)c1C#N	none
Cc1ccn2c(Nc3ccc4c(c3)OCO4)c(-c3ccccn3)nc2c1	SKKanGAS inh 97
CC1N(C)c2cc(NC(=O)c3cccs3)c(P(=O)(Nc3ccc([N+](=O)[O-])cc3)N3CCOCC3)cc2C1(C)C (centres undefined)	none
O=C(O)C1C2CCC(O2)C1C(=O)Nc1ccccc1Br (centres undefined)	none
CCOc1ccccc1NC(=O)CCSc1nc2n[nH]c(C)c2c(=N)n1-c1ccccc1Cl	none
CCn1c(Cn2nnc(-c3ccccc3)n2)nnc1SCC(=O)N1CCOCC1	none
O=C(Nc1ccc(Cl)c(C(F)(F)F)c1)[C@@H]1CC=C[C@@H]2CCN(C3CC3)C(=O)[C@@H]21	none (no result: PfHsp90 set2)
Oc1c(N=NC(=S)Nc2ccccc2F)c2ccccc2n1Cc1ccccc1F	SKKanGAS inh 79.0
CCCCNc1c(-c2ccc(OC)c(SC3CCCCC3)c2)nc2cnccn12	SKKanGAS inh 103.9
C=CC[n+]1c(/C=C2\C=Cc3cc(C)ccc3N2CC)ccc2ccccc21	none
CC(/C=C/c1cccc([N+](=O)[O-])c1)=N\NC(=O)c1ccncc1	none
Clc1ccc(-c2ccc(/C=N/Nc3cc(N4CCOCC4)nc(N4CCOCC4)n3)o2)cc1	SKKanGAS inh 76
O=C(NCc1cccnc1)c1ccc(NS(=O)(=O)c2ccc(F)cc2)cc1	none
CCN1/C(=C\c2ccc3cc(C)ccc3[n+]2CC)Sc2cc(C)c(C)cc21	SKKanGAS inh 71, PfHsp90 set2 94 (no result: tim10-1 inh, TIM10 inh, tim23-1 inh, NALP3 yeast inh)
Cc1onc(-c2ccccc2)c1C(=O)NC(=S)NNC(=O)c1ccc(O)cc1O	SKKanGAS inh 80.1
C/C(=C\c1ccccc1)C1Nc2cccc3cccc(c23)N1	none (no result: SKKanGAS inh, PfHsp90 set2)
CCN(CC)CCCNc1nc(N)c([N+](=O)[O-])c(N2CCCCCC2)n1	SKKanGAS inh 66
Cn1c(N)c(C(=O)COC(=O)CCc2c[nH]c3ccccc23)c(=O)n(C)c1=O	SKKanGAS inh 63
CNC[C@@H](Cc1ccccc1)NC[C@@H](CC1CCCCC1)NCCCc1ccccc1	SKKanGAS inh 64.4
COc1cccc(C(=O)Nc2cccc(-c3nc4ncccc4o3)c2C)c1	none
FC(F)(F)c1cc(CCN2CCNC[C@H]2Cc2cccc3ccccc23)cc(C(F)(F)F)c1	SKKanGAS inh 69.8
CCc1nnc(NC(=O)c2sc3nc4cc(C)ccc4cc3c2N)s1	SKKanGAS inh 93
Cc1cccc(NC(=S)NNC(=O)c2ccc3c(c2)OCO3)c1	none
O=C(NNC(=S)NC(=O)c1ccc(Br)cc1)c1cccc([N+](=O)[O-])c1	SKKanGAS inh 102.3
CCN(C(=O)CN1C(=O)NC2(CCCc3ccccc32)C1=O)c1ccc(F)cc1 (centres undefined)	none (no result: SKKanGAS inh, PfHsp90 set2)
CCn1c(=O)c(C(=O)NNC(=O)c2ccccc2Cl)c(O)c2ccccc21	SKKanGAS inh 58
Cc1c(-c2ccc(Cl)cc2)oc(=O)c2c(N)n(-c3ccccc3)nc12	none
Oc1nc(Nc2ccc(Cl)cc2Cl)sc1/C=C1\C=Nc2ccccc21	SKKanGAS inh 115.0
Cc1onc(-c2ccccc2)c1C(=O)NC(=S)NNC(=O)c1ccccc1O	SKKanGAS inh 86.7, PfHsp90 set2 100.9
COc1cccc2c1O/C(=N\O)C(C(=O)Nc1cccc(Br)c1)C2 (centres undefined)	none (no result: tim10-1 inh, TIM10 inh, tim23-1 inh, NALP3 yeast inh)
Cc1ccccc1C(=O)NCC(=O)NNC(=O)c1cccc(Cl)c1	none (no result: SKKanGAS inh)
COC(=O)c1cc(S(=O)(=O)NCC2CCN(Cc3cccc(Cl)c3)CC2)c[nH]1	none
CC(C)CCN1CC(=O)N2[C@@H](Cc3c([nH]c4ccccc34)C2(C)C)C1=O	none
COc1ccc(/C=C/C(=O)NC(=S)Nc2ccccn2)cc1	none
C=CCn1c(O)c(C2=c3ccccc3=NC2=O)c2ccccc21	PfHsp90 set2 110
CCNC(=S)N=Nc1c(O)n(Cc2ccc(Cl)cc2)c2ccccc12	none
O=Cc1c[nH]c2ccc(NC(=O)OCc3ccccc3)cc12	none (no result: tim10-1 inh, SKKanGAS inh, TIM10 inh, tim23-1 inh, NALP3 yeast inh)
CC(C)(C)OC(=O)N1CCC2(CC1)C(C#N)=C(N)OC1=C2C(=O)CCC1	none
Cc1ccc(/C=N/NC(=O)Cc2ccc(Cl)cc2)c(O)c1	SKKanGAS inh 101
O=C(Cc1ccccc1)NCCS(=O)(=O)N1CCN(c2ccccc2)CC1	SKKanGAS inh 53.8
COc1cc(C(=O)NC(=S)N(CCc2ccccc2)CCc2ccccc2)cc(OC)c1OC	SKKanGAS inh 90
CN1CCN(C2Cc3ccc(F)cc3Sc3cc(F)c(Cl)cc32)CC1 (centres undefined)	SKKanGAS inh 97.3
C/C(=N\Nc1ccc(C(=O)O)cc1)c1ccc2c(c1)Nc1ccccc1S2	SKKanGAS inh 80.7
CCCC1CC(C(=O)NC(C(C)Cl)C2OC(SC)C(O)C(O)C2O)N(C)C1 (centres undefined)	SKKanGAS inh 106.0
O=C(O)c1cccc2c1Cc1cc(Cl)ccc1-2	PfHsp90 set2 107.2 (no result: tim10-1 inh, SKKanGAS inh, TIM10 inh, tim23-1 inh, NALP3 yeast inh)
